Records with an inconclusive call do not appear. Activity calls are given as the source filed them. The call rests on the fitted dose curve; in most records, active means well fitted curve in the direction sought with a large enough effect; inconclusive means small, poorly fitted or top-dose-only effect, or another doubt; inactive means no such curve, though single readings can be large; an effect the other way counts as inactive or inconclusive.

Test [1] is described as follows: qHTS of pediatric cancer cell lines to identify multiple opportunities for drug repurposing: Primary screen for BT-37 cells (AID 1347094). Further: potency means the concentration at half of the fitted maximal effect. In a few lines: (§1)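 Cells seeded at 500-1,000 cells/well in growth media, rested 5 hours at 37 degrees C, 5% CO2, then dosed; MIPE compounds at 11-point (from 0.78 nM) and NPC at 8-point (from 0.59 nM) final concentrations. Viability by CellTiter-Glo luminescence after 48 hours.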

Test [2] can be described thus: qHTS of pediatric cancer cell lines to identify multiple opportunities for drug repurposing: Primary screen for Saos-2 cells (AID 1347097). Further: nearly all actives have a fitted effect of over 40% in size. Further: potency means the concentration at half of the fitted maximal effect. Put shortly:
as §1
Background: qHTS replaces the single test concentration by a dilution series.

A short description of test [3]: qHTS of pediatric cancer cell lines to identify multiple opportunities for drug repurposing: Primary screen for NB1643 cells (AID 1347099). Further: nearly all actives have a fitted effect of over 50% in size. Further: potency means the concentration at half of the fitted maximal effect. Put shortly:
as §1

The nature of test [4]: qHTS of pediatric cancer cell lines to identify multiple opportunities for drug repurposing: Primary screen for BT-12 cells (AID 1347101). Further: nearly all actives have a fitted effect of over 25% in size. Further: potency means the concentration at half of the fitted maximal effect. In a few lines:
(§2)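 Cells (500-1,000/well) rested 5 h, then received compounds for 48 h; metabolically active cells were measured by CellTiter-Glo luminescence. Final concentrations spanned up to 46 µM (MIPE, 11-point) or 0.59 nM-46 µM (NPC, 8-point) in primary screens, 11-point in follow-ups.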

Test [5] in a line: qHTS of pediatric cancer cell lines to identify multiple opportunities for drug repurposing: Primary screen for OHS-50 cells (AID 1347103). Further: nearly all actives have a fitted effect of over 40% in size. Further: potency means the concentration at half of the fitted maximal effect. Put shortly:
as §2

A short description of test [6]: qHTS of pediatric cancer cell lines to identify multiple opportunities for drug repurposing: Primary screen for RD cells (AID 1347104). Further: nearly all actives have a fitted effect of over 55% in size. Further: potency means the concentration at half of the fitted maximal effect. In a few lines: as §1
Test [7] can be described thus: qHTS of pediatric cancer cell lines to identify multiple opportunities for drug repurposing: Primary screen for MG 63 (6-TG R) cells (AID 1347105). Further: nearly all actives have a fitted effect of over 50% in size. Further: potency means the concentration at half of the fitted maximal effect. In a few lines: as §1
The nature of test [8]: qHTS of pediatric cancer cell lines to identify multiple opportunities for drug repurposing: Primary screen for control Hh wild type fibroblast cells (AID 1347106). Further: nearly all actives have a fitted effect of over 55% in size. Further: potency means the concentration at half of the fitted maximal effect. Put shortly:
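Viability after 48 h compound treatment at 37C, 500-1,000 cells/well, read as ATP luminescence with CellTiter-Glo. Primary screens used 11-point (MIPE, 0.78 nM-46 µM) or 8-point (NPC, 0.59 nM-46 µM) final concentrations; follow-up screens used 11-point dilutions.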

A short description of test [9]: qHTS of pediatric cancer cell lines to identify multiple opportunities for drug repurposing: Primary screen for Rh41 cells (AID 1347108). Further: nearly all actives have a fitted effect of over 70% in size. Further: potency means the concentration at half of the fitted maximal effect. In a few lines: as §1
A short description of test [10]: qHTS of pediatric cancer cell lines to identify multiple opportunities for drug repurposing: Primary screen for NB-EBc1 cells (AID 1347095). Further: potency means the concentration at half of the fitted maximal effect. Put shortly:
as §1

Test [11] can be described thus: qHTS of pediatric cancer cell lines to identify multiple opportunities for drug repurposing: Primary screen for U-2 OS cells (AID 1347096). Further: nearly all actives have a fitted effect of over 50% in size. Further: potency means the concentration at half of the fitted maximal effect. In a few lines: (§3)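 Cells (500-1,000/well) in growth media were settled 5 h at 37 degrees C, then given compounds for 48 h. Viability was read as CellTiter-Glo luminescence. Primary runs used MIPE at 11 points (0.78 nM-46 µM) and NPC at 8 points (0.59 nM-46 µM); follow-ups used 11 points.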

Test [12] is described as follows: qHTS of pediatric cancer cell lines to identify multiple opportunities for drug repurposing: Primary screen for SK-N-SH cells (AID 1347098). Further: nearly all actives have a fitted effect of over 65% in size. Further: potency means the concentration at half of the fitted maximal effect. Put shortly:
as §2

The nature of test [13]: qHTS of pediatric cancer cell lines to identify multiple opportunities for drug repurposing: Primary screen for LAN-5 cells (AID 1347100). Further: potency means the concentration at half of the fitted maximal effect. In a few lines:
as §3

Test [14] is described as follows: qHTS of pediatric cancer cell lines to identify multiple opportunities for drug repurposing: Primary screen for Rh18 cells (AID 1347102). Further: nearly all actives have a fitted effect of over 65% in size. Further: potency means the concentration at half of the fitted maximal effect. Put shortly: as §3
Test [15] can be described thus: qHTS of pediatric cancer cell lines to identify multiple opportunities for drug repurposing: Confirmatory screen for NB1643 cells (AID 1347109). Further: potency means the concentration at half of the fitted maximal effect; nearly all actives have a fitted effect of over 45% in size. In a few lines:
as §3

A short description of test [16]: qHTS of pediatric cancer cell lines to identify multiple opportunities for drug repurposing: Confirmatory screen for A673 cells (AID 1347110).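 Further: potency means the concentration at half of the fitted maximal effect; cells exposed to compound for 48 h before the viability read; nearly all actives have a fitted effect of over 65% in size.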 In a few lines:
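Viability was read as ATP luminescence (CellTiter-Glo) after 48 h of compound exposure at 37 C in A673 cells seeded at 500-1,000/well. Titrations reached 46 uM final, with 11 points in the confirmatory screen. Concentration-response curves were fitted directly.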

Test [17] in a line: qHTS of pediatric cancer cell lines to identify multiple opportunities for drug repurposing: Confirmatory screen for BT-12 cells (AID 1347112). Further: potency means the concentration at half of the fitted maximal effect; nearly all actives have a fitted effect of over 55% in size. Put shortly:
as §3

The nature of test [18]: qHTS of pediatric cancer cell lines to identify multiple opportunities for drug repurposing: Confirmatory screen for LAN-5 cells (AID 1347113). Further: potency means the concentration at half of the fitted maximal effect; nearly all actives have a fitted effect of over 65% in size. Put shortly:
as §3

A short description of test [19]: qHTS of pediatric cancer cell lines to identify multiple opportunities for drug repurposing: Primary screen for Rh30 cells (AID 1347107). Further: series mostly up to about 46 µM; nearly all actives have a fitted effect of over 75% in size. In a few lines: as §3
Test [20] in a line: qHTS of pediatric cancer cell lines to identify multiple opportunities for drug repurposing: Confirmatory screen for SK-N-MC cells (AID 1347111).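 Further: potency means the concentration at half of the fitted maximal effect; cells exposed to compound for 48 h before the readout; nearly all actives have a fitted effect of over 70% in size.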 In a few lines: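 Metabolically active cells were quantified by ATP-dependent luminescence (CellTiter-Glo, 15 min at room temperature) following 48 h treatment. Cells had been plated at 500-1,000 per well and settled for 5 h beforehand.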

For `CCOc1cc2c(c(F)c1OCC)C(=N)N(CC(=O)c1cc(N3CCOCC3)c(OC)c(C(C)(C)C)c1)C2`, the Potency in test [1] was 27.3 µM (active); in test [2], 14.8 µM (active); in [3], 4.69 µM (active); in test [4] it was 27.3 µM (active); in [5], 21.7 µM (active); in [6], 16.6 µM (active). Further, the Potency was 14.8 µM (active) in [7] and 23.5 µM (active) in test [9]. Further, the Potency result in test [8] is “inactive”.
For the molecule `CCN(CC)CCNC(=O)c1c(C)[nH]c(C=C2C(=O)Nc3ccc(F)cc32)c1C`, the Potency was 7.62 µM (active) in [10]; 21.5 µM (active) in test [11]; 4.29 µM (active) in test [2]; 22.1 µM (active) in [12]; 38.2 µM (active) in test [3]; 4.29 µM (active) in [13]. In addition, the Potency was 44.4 µM (active) in test [4]; 17.1 µM (active) in test [14]; 1.4 µM (active) in [5]; 9.59 µM (active) in test [6]; 13.6 µM (active) in test [7]; 17.1 µM (active) in [8]. The Potency was 13.6 µM (active) in test [9]; 10.7 µM (active) in [15]; 10.7 µM (active) in [16]; 33.9 µM (active) in [17]; 10.7 µM (active) in [18].
Regarding `O=C(Nc1ccc(Oc2ccnc3[nH]ccc23)c(F)c1)c1cccn(-c2ccc(F)cc2)c1=O`, the Potency result in test [1], in test [11], in test [12], in [3], in [13] and in [4] was “inactive” each time. Further, the Potency result in [6], in [7], in [8], in [19] and in test [9] was “inactive” throughout. The Potency in [2] was 20.9 µM (active).
Take `Nc1nc(N)c2nc(-c3cccc(O)c3)c(-c3cccc(O)c3)nc2n1`: the Potency in test [1] is 21.7 µM (active); in test [11], 23.5 µM (active); in test [2] it was 18.7 µM (active); in [12], 19.2 µM (active); in test [3], 5.9 µM (active); in test [13], 11.8 µM (active). The Potency in [4] was 21.7 µM (active); in test [5], 19.3 µM (active); in test [6], 11.8 µM (active).
Regarding `O=C(Nc1cccc(Nc2ncc(Br)c(NCCc3cnc[nH]3)n2)c1)N1CCCC1`, the Potency in test [1] is 21.7 µM (active); in [2], 1.05 µM (active); in [12] it was 13.6 µM (active); in test [13], 0.118 µM (active); in test [4], 19.3 µM (active); in test [5], 17.2 µM (active). Moreover, the Potency in test [6] is 16.6 µM (active); in test [7], 14.8 µM (active); in test [9] it was 9.35 µM (active). Also, the Potency entry in test [11] is “inactive”.
`CN1C(C(=O)Nc2ccccn2)=C(O)c2sc(Cl)cc2S1(=O)=O`: the Potency in [10] is 16.6 µM (active); in test [12], 9.61 µM (active); in test [3], 18.7 µM (active). The Potency result in test [11], in test [4], in test [5] and in test [19] was “inactive” throughout.
For the molecule `c1cc(CN2CCCNCCNCCCNCC2)ccc1CN1CCCNCCNCCCNCC1`, the Potency entry in test [10], in test [11], in test [2], in [3], in test [13] and in test [4] was “inactive” each time. Also, the Potency result in [5], in test [6], in test [7], in test [8], in test [19] and in test [9] was “inactive” throughout.
In the case of `CN[C@@H]1C[C@H]2O[C@@](C)([C@H]1OC)n1c3ccccc3c3c4c(c5c6ccccc6n2c5c31)C(=O)N[C@H]4O`, the Potency was 0.166 µM (active) in [10]; 2.96 µM (active) in test [11]; 0.235 µM (active) in [2]; 0.607 µM (active) in test [12]; 0.526 µM (active) in [3]; 1.32 µM (active) in [13]. The Potency in test [4] was 27.3 µM (active); in test [14], 0.59 µM (active); in test [5], 0.217 µM (active); in [7], 0.187 µM (active); in test [9], 5.9 µM (active); in test [15], 0.737 µM (active). Further, the Potency in test [16] is 0.369 µM (active); in test [20], 0.233 µM (active); in test [18], 0.928 µM (active).
On to `COc1cc(C)c(C=CC(C)=CC=CC(C)=CC(=O)O)c(C)c1C`, for which the Potency entry in [10], in [11], in test [2], in [12], in test [3] and in test [14] was “inactive” throughout. The Potency result in test [6], in [8] and in [19] was “inactive” each time. Further, the Potency in test [5] is 1.72 µM (active).
On to `CC(=O)NCC(=O)N1[C@H]2CC[C@H]1c1cc(Nc3ncc(C(F)(F)F)c(NC4CCC4)n3)ccc12`, for which the Potency in test [10] is 0.0662 µM (active); in [2], 0.743 µM (active); in test [12] it was 1.08 µM (active); in test [3], 1.18 µM (active); in [13], 0.0332 µM (active); in [4], 24.3 µM (active). Besides, the Potency in test [5] was 0.344 µM (active); in test [6] it was 2.35 µM (active); in test [7], 2.35 µM (active); in test [9] it was 1.48 µM (active); in [16] it was 4.14 µM (active); in [20], 0.0827 µM (active). Besides, the Potency in test [17] was 16.5 µM (active); in [18], 1.47 µM (active). For the same molecule, the Potency result in test [11] was “inactive”.
For `COc1cc2c(cc1OC)[C@@H]1C(=O)c3ccc4c(c3O[C@@H]1CO2)C=CC(C)(C)O4`, the Potency in test [10] is 10.5 µM (active); in [2], 13.2 µM (active); in test [3], 3.32 µM (active); in [13] it was 18.7 µM (active); in test [4], 0.0273 µM (active); in test [5], 0.172 µM (active). Also, the Potency in [6] was 0.264 µM (active); in [16], 16.5 µM (active); in test [20], 2.33 µM (active); in test [17], 1.31 µM (active); in test [18] it was 3.69 µM (active). Moreover, the Potency result in [11] and in [14] was “inactive” throughout.

The record behind these values is PubChem BioAssay (NCATS).
